The full list was thinned out, with hits kept by preference.
HIV RNase H inh – inhibitors of HIV-1 reverse transcriptase RNase H | P04585 | RT-RNase H RNA/DNA duplex cleavage, fluorescence | inhibition, % at 10 µM | 1.9% of 65,000 active | AID 565; in the data active = inhibition above about 50%
A number is an active result.

CC1CCc2cc(F)cc3c(O)c(C(=O)Nc4cnccn4)c(=O)n1c23 (configuration not stated) was read as HIV RNase H inh inactive.
`Cc1nn2c(-c3cccc(NC(=O)CN4CCOCC4)c3)nnc2c2ccccc12` gave HIV RNase H inh inactive.
`CCOC(=O)c1cnc(-c2ccccc2)nc1N` gave HIV RNase H inh inactive.
For CCOC(=O)c1ccc(N2C(=O)C3CC=CCC3C2=O)cc1 (configuration not stated) the results were HIV RNase H inh inactive.
`Cc1cc(C)n2c(SCC(=O)N3CCN(S(=O)(=O)c4ccc(Cl)cc4)CC3)nnc2n1` gave HIV RNase H inh 70.
Screening CCOC(=O)CCn1cc(F)c(=O)n(Cc2ccccc2)c1=O returned HIV RNase H inh inactive.
Screening Cc1ccc(/C=c2/sc3nnc(-c4ccccc4Cl)n3c2=O)o1 returned HIV RNase H inh inactive.
For CCOC(=O)c1cc(-c2ccc(C)cc2)n(CCC(=O)NCCN(C)C)c1C the results were HIV RNase H inh inactive.
For C#CC1(O)CC(C)NCC1(C)CCC#N (configuration not stated) the results were HIV RNase H inh inactive.
CCCc1nn(CCc2ccccn2)c(N)c1CC was read as HIV RNase H inh inactive.
CS(=O)(=O)N(CC(=O)Nc1cccc(F)c1)Cc1ccccc1 was read as HIV RNase H inh inactive.
`COc1ccc(NC(=O)Cn2c(=O)sc3ccccc32)c(OC)c1` gave HIV RNase H inh inactive.
Screening c1ccc(-c2nc(NCc3cccnc3)c3oc4ccccc4c3n2)cc1 returned HIV RNase H inh inactive.
CCCCn1c(SCC(=O)Nc2cccc(OC)c2)nc2ccc(N3CCOCC3)cc2c1=O was read as HIV RNase H inh 51.
COC(=O)C(O)(NC(=O)NC(C)=O)C(F)(F)F (configuration not stated) was read as HIV RNase H inh inactive.
O=C(c1ccccc1F)N1CCN(Cc2cccc(Cl)c2)CC1 was read as HIV RNase H inh inactive.
Screening Cn1c(=O)c2cc(NC(=O)c3ccccc3Cl)c(=O)oc2n(C)c1=O returned HIV RNase H inh inactive.
`CCOC(=O)c1c(N)sc2c1CCC(C)C2` (configuration not stated) gave HIV RNase H inh inactive.
For Cc1cc(C)nc(SCc2nnc(SCc3ccccc3Cl)o2)n1 the results were HIV RNase H inh inactive.
For COc1ccc2sc(N3C(=O)C4CC=C(C)CC4C3=O)nc2c1 (configuration not stated) the results were HIV RNase H inh inactive.
Screening CCOc1ccc2cc(C#N)c(SCC(=O)NC(C)CC)nc2c1 (configuration not stated) returned HIV RNase H inh 58.
Screening CCOC(=O)c1sc2nc(-c3ccco3)c3c(c2c1N)CC(C)(C)OC3 returned HIV RNase H inh 90.0.
`CCOc1ccc2nc(NS(C)(=O)=O)sc2c1` gave HIV RNase H inh 55.
For CCOC(=O)c1c(C)c(C(=O)NCc2ccccn2)c(C)n1CC the results were HIV RNase H inh inactive.
Screening Cc1cc(NC(=O)C2CCN(S(=O)(=O)c3cnc[nH]3)CC2)ccc1Br returned HIV RNase H inh inactive.
For CC(C)c1nc2sc3c(NCc4ccco4)ncnc3c2c2c1COC(C)(C)C2 the results were HIV RNase H inh inactive.
For Cc1cc(C)n2nc(SCc3cc(=O)n4c(C)cccc4n3)nc2n1 the results were HIV RNase H inh inactive.
COc1ccc(-c2nc(-c3ccc(NC(=O)c4ccc(Br)o4)cc3)no2)cc1OC was read as HIV RNase H inh inactive.
`Cc1oc2c(O)c(O)ccc2c(=O)c1-c1ccccc1` gave HIV RNase H inh 69.6.
Screening c1cncc(-c2nc3c4ccccc4nc(N4CCC(N5CCCCC5)CC4)n3n2)c1 returned HIV RNase H inh inactive.
For O=C(NC1CC2CCC1C2)C1COc2ccccc2O1 (configuration not stated) the results were HIV RNase H inh inactive.
COc1cc(OC)cc(C(=O)N2CCC(n3c(C)nc4cc(F)ccc43)CC2)c1 was read as HIV RNase H inh inactive.
Cc1nc2c(c(=O)n1Cc1ccccc1Cl)c1nc3ccccc3nc1n2Cc1ccco1 was read as HIV RNase H inh inactive.
O=C1CCCC2=C1C(c1ccccc1O)C1=C(CCCC1=O)O2 was read as HIV RNase H inh inactive.
For Cc1cc(C(F)(F)F)nc(SCC(=O)Nc2ccccc2)n1 the results were HIV RNase H inh inactive.
For COCCN1CC(O)=C(c2nc3ccccc3c(=O)[nH]2)C1=N the results were HIV RNase H inh inactive.
Cc1oc2c(O)c(O)ccc2c(=O)c1-c1cnn(-c2ccccc2)c1 was read as HIV RNase H inh inactive.
`O=C(NCc1ccco1)c1cc2sccc2n1Cc1ccccc1` gave HIV RNase H inh inactive.
Cc1c(-c2cccs2)[n+](=O)c2c(n1[O-])CCCC2 was read as HIV RNase H inh inactive.
`CCCCOc1ccc(N2C(=O)CC(N(O)c3ccccc3)C2=O)cc1` (configuration not stated) gave HIV RNase H inh inactive.
COc1ccc(C2C3=C(CCCC3=O)Nc3nc(C(F)(F)F)nn32)c(OC)c1OC (configuration not stated) was read as HIV RNase H inh inactive.
For O=C(c1cc(-c2cccs2)on1)N1CCN(c2ccccc2)CC1 the results were HIV RNase H inh 57.
Screening CCOC(=O)CSc1nc2cc(OCC)ccc2cc1C#N returned HIV RNase H inh inactive.
Brc1ccccc1-c1nnc2sc(-c3ccc4c(c3)OCCO4)nn12 was read as HIV RNase H inh inactive.
`CCN(CCCNC(=O)C1CCN(S(=O)(=O)c2cnc[nH]2)CC1)c1cccc(C)c1` gave HIV RNase H inh inactive.
Screening N#CC1=C(N)Oc2cc3c(cc2C1c1ccc(Cl)cc1)OCO3 (configuration not stated) returned HIV RNase H inh 55.0.
CN1CCc2c(sc3c2c(=O)n(-c2ccccc2)c2nnc(SCc4ccccc4F)n32)C1 was read as HIV RNase H inh inactive.
For O=c1c2ccccc2sn1-c1ccc(S(=O)(=O)N2CCCCC2)cc1 the results were HIV RNase H inh 95.1.
For N#CC1=C2SCN(Cc3ccco3)CN2C(=O)CC1c1cccc2ccccc12 (configuration not stated) the results were HIV RNase H inh 57.
For CCOC(=O)c1ccc(NC(=O)C2C3C=CC(C3)C2C(=O)O)cc1 (configuration not stated) the results were HIV RNase H inh inactive.
O=C(COc1ccc2c(c1)OCO2)Nc1ccc2c(c1)oc1ccccc12 was read as HIV RNase H inh 59.
Screening COc1ccc(-n2cnnc2SCC(=O)c2cc(C)n(Cc3cccs3)c2C)cc1 returned HIV RNase H inh inactive.
For COc1ccc(OCC(=O)Nc2ccc(C)cc2)cc1 the results were HIV RNase H inh inactive.
COc1cc(C2C(C#N)=C(N)Oc3cc(O)ccc32)cc2c1OCO2 (configuration not stated) was read as HIV RNase H inh inactive.
For CCCc1cc(C(=O)Nc2ccccc2C(=O)OC)no1 the results were HIV RNase H inh inactive.
For Cn1c2ccccc2c2cnn(CC(=O)O)c(=O)c21 the results were HIV RNase H inh inactive.
Cc1ccc(-c2nn3c(C)nnc3s2)cc1NC(=O)c1ccc(-c2ccc(Cl)cc2Cl)o1 was read as HIV RNase H inh 60.
Cn1c(C(=O)NC2CCCC2)cc2c(=O)n(C)c3ccccc3c21 was read as HIV RNase H inh inactive.
